Screening data as filed in PubChem.
Most compounds without a hit are left out; they make up all but 2.2% or so of the library.
BaF3 parental – parental Ba/F3 viability inhibition as JAK2V617F counter-screen. 220,000 compounds, 1.1% hits. CellTiter-Glo ATP luminescence. inhibition, % at 5.6 µM;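 active = inhibition above a per-campaign cutoff, the mean inhibition of all tested compounds plus 3 SD, cut at about 27% in these data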
APP 5UTR inh – APP translation inhibition | SH-SY5Y APP 5'UTR-luciferase reporter, luminescence | inhibition, % at 2 µM | 190,000 compounds, 0.82% hits | AID 1285;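 active = inhibition above a set limit, derived from the sample mean plus 3 SD, cut at about 45% in these data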
aSyn 5UTR inh – 5' untranslated region of α-synuclein, MLPCN primary screen; alpha-synuclein 5'UTR reporter, inhibitor activity; inhibition, % (tested at 7.5 µM); 300,000 compounds, 0.82% hits; in the data active = inhibition above about 60%;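 also: H4 neuroglioblastoma cells stably carrying SNCA 5'UTR luciferase fusion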
KLF5 inh – suppresses KLF5 promoter-driven expression. inhibition, % at 5 µM. 290,000 compounds, 0.23% hits. AID 1700. DLD-1 KLF5 promoter-luciferase reporter, luminescence;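 active = inhibition above a per-plate limit of that plate's mean compound inhibition plus 3 SD, cut at about 60% in these data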;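 also: higher means less KLF5 promoter-driven luciferase light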
IEC-6 tox – counter-screen for KLF5 inhibitors: cytotoxicity in IEC-6 cells; IEC-6 cytotoxicity, luminescence viability; inhibition, % at 5 µM; 290,000 compounds, 0.78% hits; in the data active = inhibition above about 22%
Ba/F3 V617F tox – lowers viability of Ba/F3 cells expressing EpoR and JAK2V617F; ATP luminescence; inhibition, % at 5.6 µM; 220,000 compounds, 1.1% hits; AID 1446;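 active = inhibition above the campaign mean plus 3 SD over all tested compounds, cut at about 24% in these data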;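 also: cytokine-independent growth of Ba/F3 cells driven by EpoR plus mutant JAK2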
BaF3 tox 2 – reduces parental Ba/F3 viability, JAK2V617F counter-screen; shares compounds with Ba/F3 V617F tox; CellTiter-Glo luminescence; cells kept alive by added IL-3; inhibition, % at 5.6 µM; 580 compounds, 31% hits;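 active = cell growth inhibition above the hit limit set in the earlier mutant JAK2 cell screen, cut at about 27% in these data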
JAK2V617F confrm – confirmation: loss of viability in JAK2V617F-dependent Ba/F3 cells. shares compounds with Ba/F3 V617F tox. Ba/F3 EpoR-JAK2V617F viability, CellTiter-Glo luminescence. inhibition, % at 5.6 µM. 580 compounds, 66% hits. AID 1521;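 active = mean inhibition above the hit cutoff derived in the earlier primary screen, cut at about 25% in these data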;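 also: higher means lower luminescence from reduced cell ATP and viability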
A number is an active result; - = inactive; . = not tested or not shown.

SMILES	BaF3 parental	APP 5UTR inh	aSyn 5UTR inh	KLF5 inh	IEC-6 tox	Ba/F3 V617F tox	BaF3 tox 2	JAK2V617F confrm
Cc1ccc(Cn2ccsc2=NC(=O)CCl)cc1	-	-	.	-	93	69	-	97
CCOC(=O)CC1COCCN1C(=O)c1ccc2oc(Cc3ccccc3)nc2c1 (configuration not stated)	.	.	-	-	-	.	.	.
O=C(NCCc1ccco1)C(=O)NCC1OCCCN1S(=O)(=O)c1ccc(F)cc1 (configuration not stated)	.	.	-	-	-	.	.	.
O=C(CSc1nc2ncc(Cl)cc2[nH]1)c1ccc2c(c1)OCO2	-	.	-	-	-	88	-	-
O=C(c1ccccc1)c1cc([N+](=O)[O-])ccc1N1CCCC1	-	-	-	-	-	-	.	.
Nc1ccc2nn(-c3ccccc3)nc2c1	-	-	.	-	-	-	.	.
Cc1ccc(C)c(Sc2ccc(NC(=O)CCl)cc2)c1	-	60	-	-	-	50	-	86
CCOc1ccc(CCNC(=O)Cn2ccc3ccccc3c2=O)cc1OCC	-	-	-	-	-	101	-	-
CCOC(=O)C(C)Oc1cccc2c(=O)n(CC(=O)Nc3ccc4c(c3)OCCO4)ccc12 (configuration not stated)	-	-	-	-	-	-	.	.
O=C(COC(=O)c1ccco1)Nc1nnc(-c2ccccc2)o1	.	.	-	.	.	.	.	.
CCOC(=O)c1c(NC(=O)C(C)N2CCN(C(=O)c3ccco3)CC2)sc2c1CCCC2 (configuration not stated)	-	-	-	-	-	28	-	-
C/C(=N\NC(=O)CCn1nnc2ccccc21)c1ccco1	-	.	-	-	-	-	.	.
CN(C(=O)c1cc(S(=O)(=O)N2CCOCC2)cs1)c1ccccc1	.	.	-	-	-	.	.	.
CC(C)c1cc(C(=O)N2CCCC(CCC(=O)N3CCN(c4ccccn4)CC3)C2)no1 (configuration not stated)	-	.	-	-	-	32	-	-
COc1cccc(-n2c(-c3cccc(S(=O)(=O)N(C)C)c3)n[nH]c2=S)c1	-	-	-	-	-	-	.	.
O=C(O)c1ccc(N/N=C/c2ccc(-c3ccc(Cl)cc3Cl)o2)cc1	-	.	-	-	-	30	45	33
COc1ccc(OC)c(NC(=O)c2nnn(CCc3ccccc3)c2N)c1	-	-	-	-	-	-	.	.
CCOC(=O)N1CCN(C(=O)c2ccc(NC(=O)c3ccc(C)cc3)cc2)CC1	-	-	-	-	-	24	-	32
O=C1N/C(=C\c2ccccc2)c2ccccc21	-	-	-	-	-	38.4	-	44.8
O=C1C2CCCCN2C(=O)N1CCCCN1CCN(c2ccccc2Oc2ccccc2)CC1 (configuration not stated)	.	.	-	-	-	.	.	.
CCOc1ccc(CCNC(=O)CN2C(=O)COc3ccc(S(=O)(=O)N4CCOCC4)cc32)cc1	.	.	-	-	-	.	.	.
Cc1cccc(NC(=O)c2cnn3ccccc23)c1C	-	.	-	-	-	28	-	25
COc1ccc(C(=O)NCCS(=O)(=O)N(C)C2CCCCC2)cc1	.	.	-	.	.	.	.	.
CCn1cc(CCCC(=O)NCc2cccc(OC)c2)c2ccccc21	.	.	-	-	-	.	.	.
CN1CCN(C(=S)Nc2ccc(Cl)cc2)CC1	-	-	-	-	-	27.0	-	45.8
SMILES	BaF3 parental	APP 5UTR inh	aSyn 5UTR inh	KLF5 inh	IEC-6 tox	Ba/F3 V617F tox	BaF3 tox 2	JAK2V617F confrm
COC(=O)C1(C)Cc2cc(OC(C)=O)c(OC(C)=O)cc2N1 (configuration not stated)	-	.	-	-	-	37	-	46
Cn1c2ccccc2c2nnc(SCC(N)=O)nc21	.	.	-	-	-	.	.	.
COc1ccc(NC(=O)C2CCCN2S(=O)(=O)c2cccs2)c([N+](=O)[O-])c1 (configuration not stated)	.	.	-	.	.	.	.	.
CCCn1nc(C(=O)NNC(=O)C2CSC3(C)CCC(=O)N23)c2ccccc2c1=O (configuration not stated)	.	.	-	.	.	.	.	.
CC(C)[C@H](NC(=O)N1CC(=O)Nc2ccccc21)C(=O)N1CCC(C(=O)O)CC1	.	.	-	-	-	.	.	.
NC1=NC2(CCCCC2)N(c2ccc(F)cc2)C(N)=N1	-	-	-	-	-	24	-	33
Cc1cc(Cl)n2c(nc3cc(F)c(F)cc32)c1C#N	-	88	-	-	-	48	33	93
CC(C)CN(C(=O)c1cccc(S(=O)(=O)N2CCN(c3ccc(F)cc3)CC2)c1)C1CCS(=O)(=O)C1 (configuration not stated)	.	.	-	.	.	.	.	.
CCCCCNC1=CC(=O)CC(c2ccccc2)C1 (configuration not stated)	-	-	-	-	-	-	.	.
CC1=CSC2=NC(=O)/C(=C/c3cccc(OC(=O)c4ccco4)c3)C(=N)N12	-	-	-	-	-	34	-	-
CCOc1ccc2nc(SCC(=O)NC(=O)C(C)C)sc2c1	-	-	-	-	-	51.0	-	-
CCc1ccccc1NC(=O)CN1CCN(CC(=O)Nc2cc(C)ccc2OC)CC1	.	.	-	-	-	.	.	.
COc1ccc(-c2ccc(SC)nn2)cc1	-	-	75	-	-	24	32	30
O=C(Nc1cccc(NC(=O)c2cccs2)c1)c1ccc([N+](=O)[O-])o1	-	.	-	-	64	39	-	72
O=C(OCn1ncc(Cl)c(Cl)c1=O)c1ccc(F)cc1	-	97	-	-	-	32	-	97
CCN(Cc1nc(-c2ccccc2)no1)C(=O)c1ccco1	.	.	-	-	-	.	.	.
Cc1nc([N+](=O)[O-])c(Br)n1Cc1ccccc1	-	.	-	-	-	36	-	46
O=S(=O)(NCc1ccccc1)c1ccc(S(=O)(=O)NCC2CCCO2)cc1 (configuration not stated)	-	-	-	-	-	-	.	.
Cc1ccc(OCCn2cnc3c(N)ncnc32)cc1	-	-	-	-	-	93	82	28
O=C(Oc1nsnc1N1CCOCC1)N1CCOCC1	-	-	-	-	-	-	.	.
COc1ccc(OC)c(NS(=O)(=O)c2ccc(SC)cc2)c1	-	-	-	-	-	30	-	70
CC(Oc1ccc(Cl)cc1Cl)c1nc(-c2ccc(NC(=O)c3ccncc3)cc2)no1 (configuration not stated)	-	-	-	-	-	-	.	.
Cc1cccc(N(Cc2ccccc2)C(=O)CCl)c1	-	-	-	-	-	57	-	98
CC(C)(C)c1ccc(OCc2ccc(C(=O)N/N=C/c3ccc(O)c(O)c3)cc2)cc1	-	-	-	-	-	101	81	99
CC[n+]1ccc(C)c2cc(P(=O)(c3ccccc3)c3ccccc3)ccc21	-	-	-	-	-	-	.	.
N#C/C(=C\c1ccc(O)c(O)c1)C(=O)NCCCc1ccccc1	-	-	-	-	-	56	-	87
O=C(/C(=N/N=C/c1ccc(O)c(O)c1)c1ccccc1)c1ccccc1	-	-	-	-	-	49	-	99
